± gives the standard deviation of the averaged measurements.

In test [1] the test system is DLD1. Kind of test: cell viability (CellTiter-Glo) relative to plate median (fraction of plate median); higher = more viable cells. The note with it: 5 µM; treatment time 24 h; reporter: 7TFP. In a few lines: (§1)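 Colorectal cancer cell lines stably carrying lentiviral TCF/Wnt firefly luciferase reporters (7TFP or TCF4/Wnt) were plated in 384-well plates and, 24 h later, given library compounds at a final 5 µM for 24 h. Firefly luciferase or CellTiterGlo luminescence was read on parallel plates with a Tecan F500 reader. Each well's signal was normalised to the plate median in webcellHTS2 (additive, without log transformation). Values are the mean of two independent replicates.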

The next test relates to HCT116. Described as above. The note with it: 5 µM; treatment time 24 h; reporter: TCF4/Wnt. The procedure, abridged: as §1
For test [2], the system named is SW480. The test is described as above. The note with it: 5 µM; treatment time 24 h; reporter: 7TFP. In a few lines:
as §1

For test [3], the system named is DLD1. The experiment in a line: TCF/Wnt firefly luciferase reporter signal relative to plate median (fraction of plate median); higher = higher Wnt reporter signal. The note with it: 5 µM; treatment time 24 h; reporter: 7TFP. The procedure, abridged:
as §1
In general terms: A reporter such as luciferase makes a cellular process visible.

Test [4] deals with SW480. The description is as above. The note with it: 5 µM; treatment time 24 h; reporter: 7TFP. In a few lines:
as §1

For the compound `Cc1cc(-n2c(=O)[nH]c(=O)n(C)c2=O)ccc1Oc1ccc(SC(F)(F)F)cc1`, the cell viability stood at 0.946 ± 0.052 in the test on DLD1 [1], 1 ± 0.023 in the test with HCT116 and 0.952 ± 0.016 in the test with SW480 [2]. Besides, the “TCF/Wnt firefly luciferase reporter signal” value turned out to be 0.926 ± 0.013 with DLD1 [3] and 1.04 ± 0.06 in the test on SW480 [4].

As for `CC(C)C[C@H]1C(=O)N2CCC[C@H]2C(=O)N1O` [Cyclo(hydroxyleucylprolyl)], the results for the cell viability in the test on DLD1 [1], in the test on HCT116 and in the test with SW480 [2] were 0.978 ± 0.074, 0.973 ± 0.081 and 0.988 ± 0.088, respectively. Besides, the “TCF/Wnt firefly luciferase reporter signal” value in the test on DLD1 [3] was 0.949 ± 0.0042; with SW480 [4], 1.05 ± 0.071.

For the compound `CCOc1ccc(C(=O)c2cc(O)c(OC)c(OC)c2O)cc1`, the cell viability in the test with DLD1 [1] is 0.982 ± 0.054; in the test on HCT116, 0.925 ± 0.11; in the test on SW480 [2], 0.9935 ± 0.0021. In addition, the figures for the “TCF/Wnt firefly luciferase reporter signal” value in the test with DLD1 [3] and with SW480 [4] were 1.09 and 0.948 ± 0.062, respectively.

Turning to `CC(=O)c1oc2c(C)c3oc(=O)cc(C)c3cc2c1C` [2-Acetyl-3,5,9-trimethylfuro[3,2-g]-chromen-7-one (VFT-04)], the cell viability with DLD1 [1] amounted to 1.02 ± 0.11; in the test on HCT116, 0.96 ± 0.05; in the test on SW480 [2], 1.085 ± 0.0071. Further, the “TCF/Wnt firefly luciferase reporter signal” value is 1.16 ± 0.028 with DLD1 [3] and 1.12 ± 0.078 in the test on SW480 [4].

With `O=C(CCBr)N1CCN(C(=O)CCBr)CC1`, the cell viability stood at 1.07 ± 0.042 with DLD1 [1], 1.035 ± 0.0071 in the test with HCT116 and 1.025 ± 0.0071 in the test with SW480 [2]. Moreover, the “TCF/Wnt firefly luciferase reporter signal” value in the test with DLD1 [3] came to 1.03 ± 0.12; with SW480 [4] it was 1.01 ± 0.019.

`CC(C)(C)NCC(O)c1cc(O)cc(O)c1` (stereo not given): the cell viability in the test with DLD1 [1] stood at 1.045 ± 0.0071; in the test with HCT116, 1.02 ± 0.061; in the test with SW480 [2], 1.09 ± 0.028. For the same compound, the “TCF/Wnt firefly luciferase reporter signal” value with DLD1 [3] was determined as 0.999 ± 0.03; with SW480 [4], 1.03 ± 0.13.

In the case of `COC(=O)/C(=C1/OC(=O)C(c2ccccc2)=C1O)c1ccccc1`, the cell viability worked out at 1.06 ± 0.057 in the test on DLD1 [1], 1.02 ± 0.12 in the test with HCT116 and 1.07 ± 0.064 with SW480 [2]. Besides, the “TCF/Wnt firefly luciferase reporter signal” value in the test on DLD1 [3] was 1.05 ± 0.14; in the test on SW480 [4], 1.1 ± 0.05.

Turning to `C/C=C/CCC(=O)c1c(C)c(O)c(O)c(C)c1O` [Sohirnone C], the figures for the cell viability with DLD1 [1], in the test with HCT116 and with SW480 [2] were 1.11 ± 0.05, 0.995 ± 0.035 and 1.05 ± 0.057, respectively. Also, the results for the “TCF/Wnt firefly luciferase reporter signal” value in the test with DLD1 [3] and with SW480 [4] were 1.07 ± 0.014 and 1.08 ± 0.071, respectively.

For `CC1(C)C(=O)[C@H]2C[C@]3(O)C4=CC(=O)O[C@@H](c5ccoc5)[C@@]4(C)CCC3[C@](C)(C2=O)[C@H]1CC(=O)O` (stereo not given in full), the cell viability in the test with DLD1 [1] is 1.085 ± 0.0071; in the test with HCT116 it was 1.1 ± 0.064; with SW480 [2], 1.05 ± 0.028. The “TCF/Wnt firefly luciferase reporter signal” value in the test on DLD1 [3] was 1.11 ± 0.099; in the test with SW480 [4] it was 0.972 ± 0.083.

`OC[C@@H](O)[C@@H](O[C@@H]1O[C@H](CO)[C@H](O)[C@H](O)[C@H]1O)[C@H](O)[C@@H](O)CO`: the cell viability in the test on DLD1 [1] is 1.02 ± 0.038; with HCT116 it was 0.904 ± 0.067; in the test with SW480 [2], 0.979 ± 0.021. For the same compound, the “TCF/Wnt firefly luciferase reporter signal” value was determined as 0.781 ± 0.083 in the test on DLD1 [3] and 1.03 ± 0.1 in the test with SW480 [4].

In the case of `Oc1cc2c(cc1O)C1c3ccc(O)c(O)c3OCC1(O)C2` (stereo not given), the cell viability with DLD1 [1] came to 1.03 ± 0.028; in the test with HCT116 it was 1.04 ± 0.028; in the test with SW480 [2], 1 ± 0.023. Besides, the “TCF/Wnt firefly luciferase reporter signal” value in the test with DLD1 [3] is 0.944 ± 0.035; in the test on SW480 [4] it was 1.04 ± 0.035.

Consider `CCCCCC1C(=O)CCC1CC(=O)OC` (stereo not given), for which the cell viability was 0.99 ± 0.057 in the test with DLD1 [1], 1.03 ± 0.084 with HCT116 and 1.025 ± 0.0071 in the test on SW480 [2]. In addition, the “TCF/Wnt firefly luciferase reporter signal” value turned out to be 1.08 ± 0.05 with DLD1 [3] and 1.03 ± 0.066 with SW480 [4].

Consider `O=C(O)CCNC(=O)c1ccccc1`, for which the cell viability was found to be 1.04 ± 0.035 with DLD1 [1], 1.035 ± 0.0071 in the test with HCT116 and 1 ± 0.026 in the test with SW480 [2]. Also, the figures for the “TCF/Wnt firefly luciferase reporter signal” value in the test on DLD1 [3] and in the test on SW480 [4] were 0.972 ± 0.0099 and 1.005 ± 0.0071, respectively.

`CCCCc1nc(Cl)c(CO)n1Cc1ccc(-c2ccccc2-c2nnn[nH]2)cc1`: the cell viability came out at 0.909 ± 0.09 in the test with DLD1 [1], 0.921 ± 0.052 in the test with HCT116 and 1.02 ± 0.045 in the test on SW480 [2]. For the same compound, the “TCF/Wnt firefly luciferase reporter signal” value in the test on DLD1 [3] was determined as 1.08 ± 0.25; in the test on SW480 [4], 0.715 ± 0.37.

Consider `C=C1C[C@]23C[C@@]1(O)CC[C@H]2[C@@]12C=C[C@H](O)[C@@](C)(C(=O)O1)[C@H]2[C@@H]3C(=O)O`, for which the cell viability was 1.03 ± 0.014 in the test on DLD1 [1], 1.08 ± 0.05 in the test with HCT116 and 1.02 ± 0.052 in the test with SW480 [2]. Further, the “TCF/Wnt firefly luciferase reporter signal” value with DLD1 [3] worked out at 0.88 ± 0.0028; in the test with SW480 [4], 0.869 ± 0.14.
